An excerpt weighted towards active compounds, which were near 6.6% of everything screened.
Beta cell apopt: blocks beta cell apoptosis | protection from apoptosis, % (concentration not given with the values) | AID 435005 | actives 0.8% (n = 300,000) | INS-1E cytokine-induced death, ATP luminescence, 48 h; percent of positive-control rescue, neutral wells zero;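 active = Every replicate reaches about 75%, or at least half do and their mean reaches it too, limit read from the data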;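 note: 0% = cytokine-treated negative control wells and 100% = positive control rescue; higher means more ATP so stronger rescue from cytokine killing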
Mdm2-MdmX inh: human Mdm2/MdmX binding inhibition | O15151+Q00987 | SaOS-2 split-luciferase Mdm2/MdmX complementation, luminescence | inhibition, % at 8 µM | actives 3% (n = 330,000) | AID 485346;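 active = inhibition of at least 50% at 8 µM in the primary screen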
Target sequence (O15151 whole entry, looked up): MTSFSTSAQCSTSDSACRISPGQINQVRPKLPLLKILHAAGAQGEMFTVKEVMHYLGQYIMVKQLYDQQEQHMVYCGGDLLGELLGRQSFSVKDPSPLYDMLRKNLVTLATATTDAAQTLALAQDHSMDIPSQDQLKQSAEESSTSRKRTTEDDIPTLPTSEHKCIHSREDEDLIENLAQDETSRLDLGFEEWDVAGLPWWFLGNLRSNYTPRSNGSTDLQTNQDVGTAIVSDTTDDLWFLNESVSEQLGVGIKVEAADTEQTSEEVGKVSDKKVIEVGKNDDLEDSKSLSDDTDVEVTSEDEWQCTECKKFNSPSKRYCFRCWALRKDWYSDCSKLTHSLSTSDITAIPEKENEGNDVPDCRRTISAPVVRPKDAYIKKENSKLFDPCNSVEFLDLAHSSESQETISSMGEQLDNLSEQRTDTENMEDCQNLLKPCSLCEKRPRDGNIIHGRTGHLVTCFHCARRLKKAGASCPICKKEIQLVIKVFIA
Target sequence (Q00987 whole entry, looked up): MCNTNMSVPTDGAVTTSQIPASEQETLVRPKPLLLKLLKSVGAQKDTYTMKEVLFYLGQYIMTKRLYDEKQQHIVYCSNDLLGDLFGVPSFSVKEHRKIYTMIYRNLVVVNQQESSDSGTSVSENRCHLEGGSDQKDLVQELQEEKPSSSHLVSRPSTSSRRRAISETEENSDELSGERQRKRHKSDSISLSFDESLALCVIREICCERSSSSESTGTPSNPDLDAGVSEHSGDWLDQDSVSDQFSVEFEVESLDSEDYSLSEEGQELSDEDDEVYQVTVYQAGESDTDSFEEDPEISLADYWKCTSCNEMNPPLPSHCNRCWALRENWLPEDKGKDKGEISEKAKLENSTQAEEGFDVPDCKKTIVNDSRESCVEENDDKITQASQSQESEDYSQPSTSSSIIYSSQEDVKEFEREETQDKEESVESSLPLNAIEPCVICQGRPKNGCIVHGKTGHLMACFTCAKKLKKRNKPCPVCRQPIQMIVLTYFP
Gli-Sufu antag: Gli-Sufu pathway antagonism | actives 0.74% (n = 340,000) | Sufu-KO-LIGHT fibroblasts, Gli luciferase reporter luminescence | AID 588413 | inhibition, % at 5 µM;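 active = inhibition above about 55%, limit read from the data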;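 note: 0% = DMSO-treated cells and 100% = wells with medium but no cells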
NR3A LBD binder: modulators (binders) of human NR3A ligand-binding domain; actives 2.5% (n = 340,000); NR3A LBD differential scanning fluorimetry, Tm shift; 0% = protein alone, 100% = glycine-bound protein; AID 1259313; Tm shift relative to glycine control, % at 25 µM;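 active = melting temperature shift of at least 10% of the positive control shift, at one fixed dose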
MPTP inh: blocks calcium-induced mitochondrial swelling; AID 602449; actives 1.4% (n = 360,000); inhibition, % at 10 µM; isolated mouse mitochondria, Ca2+ swelling absorbance, 30 min;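 active = inhibition of 50% or more, scaled per plate between neutral and stimulator controls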;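 note: 0% = DMSO wells given calcium and 100% = 1 mM EGTA wells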
CSC inhib: blocks cancer stem cells | inhibition, % at 7.5 µM | AID 2717 | actives 1.1% (n = 300,000) | cancer stem cell-like cells viability, luminescence; in the data active = inhibition above about 75%; tested in HMLE shEcad cells
Numbers without * were called inactive; . = no result shown.

SMILES	Beta cell apopt	Mdm2-MdmX inh	Gli-Sufu antag	NR3A LBD binder	MPTP inh	CSC inhib
Oc1cnn(-c2ccccc2)c1	1.0	6.6	3.7	15.0*	-2.2	-4.1
O=C1NC(=Nc2ccc(O)cc2)S/C1=C/c1ccco1	1.5	48.8	0.1	12.7*	-0.9	5.1
COc1ccccc1/C=C1\SC(=S)N(CCC(=O)NNC(=O)c2ccccc2O)C1=O	-6.7	38.8	-3.1	11.4*	2.7	-22.6
COc1ccc(O)c(/C=N/Nc2nc(C)cc(-c3ccccc3)n2)c1	5.4	29.0	6.8	7.3	2.7	30.2
Cc1cc(C)c2nc(N3CCCC(C(=O)N4CCN(c5ncccn5)CC4)C3)sc2c1 (stereo unspecified)	13.2	27.7	-0.7	1.7	2.9	75.4*
COc1ccc(NC(=O)c2ccc3ccccc3n2)cc1S(=O)(=O)Nc1ccccc1Cl	1.8	38.2	-11.0	16.4*	0.3	-0.1
CN(C)CCCN(C(=O)COc1ccc(Cl)cc1)c1nc2cc3c(cc2s1)OCO3	113.6*	29.2	15.0	0.7	-1.0	-3.8
CCn1cnnc1SCC(=O)c1c(N)n(C2CC2)c(=O)[nH]c1=O	-2.2	-23.3	-18.0	-0.3	0.1	.
COc1ccc(C2CC(c3ccc(C)o3)=NN2C(C)=O)cc1 (stereo unspecified)	0.1	-52.4	-68.6	-5.6	-0.1	.
COc1ccc(N2CCN(C(=O)CNC(=O)Cn3cnc4sc(C)c(C)c4c3=O)CC2)cc1	-5.1	16.1	3.3	-1.4	-1.2	-17.3
COc1ccc(CCNC(=O)CCCCCN2C(=O)[C@@H]3Cc4ccccc4CN3C2=O)cc1OC	-0.1	19.9	-11.4	2.0	-0.8	-10.4
Cc1[nH]ccc2cc3nc4ccccc4c3cc12	.	.	.	.	2.4	.
O=C(C[n+]1ccc(-c2nnc3n2CCC3)cc1)c1ccc(Cl)c(Cl)c1	-1.8	-7.9	1.0	13.1*	-0.8	-21.5
CCN1C[C@@H]2[C@@H]3C(=O)N(Cc4ccccc4)C(=O)[C@@H]3[C@](C)(C(=O)OC)N2C1=NC	.	12.1	-2.0	0.7	-1.3	.
Cc1ccccc1NC(=O)Nc1cc(-c2ccccc2)nn1C	-2.0	1.8	-12.1	-5.0	5.1	-10.8
NS(=O)(=O)c1ccc(-c2ccc(/C=N/NC(=O)c3ccccc3O)o2)cc1	-0.7	-14.8	2.2	13.3*	3.6	7.4
O=C(NCc1cccc(C(F)(F)F)c1)c1csc([C@@H]2C[C@H](O)[C@@H](CO)O2)n1	.	.	.	.	0.3	.
O=C(Nc1ccc(S(=O)(=O)Nc2ncccn2)cc1)C12CC3CC(CC(Cl)(C3)C1)C2	-7.4	6.5	2.6	-10.1	-0.4	-16.8
CC(C)(C)n1cnc2cc(NS(=O)(=O)c3ccccc3)ccc21	-4.2	-6.6	-23.8	15.1*	0.2	11.8
COc1cccc(S(=O)(=O)NCc2ccc(C(=O)Nc3cccc(Cl)c3)cc2)c1	10.1	35.5	11.4	15.1*	2.4	98.5*
CCOc1ccc(NC(=O)C2=C(C)NC(=S)NC2c2ccc(O)c(OC)c2)cc1 (stereo unspecified)	-7.3	12.7	-2.6	13.0*	0.8	-12.0
CCC[C@@H](CN1CCC[C@H]1CN1C(N)=NC[C@@H]1Cc1ccccc1)N1C[C@@H]([C@H](C)CC)N(CCCC2CCCC2)C1=N	100.6*	25.3	61.4*	-8.6	28.9	.
C=CCC[C@H](Cc1ccc(F)cc1)C(=O)OC[C@@H](NC(=O)[C@@H](CC=C)CC(=O)N[C@@H](CO)Cc1ccccc1)C(C)(C)C	25.6	36.3	-23.8	31.0*	1.4	19.6
C=CCN(C(=O)Nc1ccc(F)cc1)C1CC(=O)N(c2ccc(OC)cc2)C1=O (stereo unspecified)	2.5	4.3	1.9	-1.9	-3.0	2.5
O=[N+]([O-])c1cccnc1NCCNc1ncc(C(F)(F)F)cc1Cl	-0.6	-51.5	-0.7	-12.4	-0.3	-9.9
SMILES	Beta cell apopt	Mdm2-MdmX inh	Gli-Sufu antag	NR3A LBD binder	MPTP inh	CSC inhib
CCC1Nc2ncnc(N3CCc4ccccc4C3)c2N(Cc2ccc(Cl)cc2)C1=O (stereo unspecified)	-5.9	34.9	-1.9	-9.0	0.8	.
Cc1ccc(N2C(=O)C3C4C=CC(CNC(=S)Nc5ccc(Cl)cc5)(O4)C3C2=O)cc1 (stereo unspecified)	-6.4	2.3	2.1	11.7*	2.9	17.1
COc1cc2c(C(=O)N(C)c3ccc(F)cc3)cn(C)c(=O)c2cc1OC	0.9	14.2	5.2	-6.2	0.6	-7.8
Fc1ccc(Nc2nc3ccccc3s2)cc1	-3.5	-154.9	-28.3	19.5*	-0.5	14.0
COc1cc(C2c3c(-c4cc(C)cc(C)c4O)n[nH]c3C(=O)N2CCCO)cc(OC)c1OC (stereo unspecified)	7.4	10.5	12.2	345.4*	0.2	-18.4
COC(=O)C1=C(C)NC(C)=C(C(=O)OC)C1c1cc2cc(C)ccc2[nH]c1=O	-1.7	-31.7	-0.5	0.8	0.0	-9.3
CC1(C)C(=O)Nc2ccccc2N1C(=O)COC(=O)Cc1ccc(Cl)c(Cl)c1	-4.6	0.2	-3.9	-9.6	0.1	-4.1
CC(=O)Oc1ccc(C(=O)Cc2ccc3ccccc3n2)c(O)c1C	0.7	-413.5	-79.2	11.6*	3.9	14.9
COc1ccc(CCNC(=O)COc2ccc(S(=O)(=O)N3CCOCC3)cc2C)cc1	.	16.4	-5.1	-2.0	-1.5	-3.9
O=C(C[C@H]1C[C@H](C(=O)N2CCCCC2)[C@@]2(CCc3ccccc3)c3[nH]c4cc(-c5ccco5)ccc4c3CCN2C1=O)NCCC1=CCCCC1	.	38.7	2.4	4.4	-0.2	.
COc1ccc(S(=O)(=O)NC(=O)C2(C)CCN2C(=O)COc2ccc(Cl)cc2)cc1OC (stereo unspecified)	.	.	.	.	0.5	.
CNC(=S)N(Cc1ccccc1)Cc1cccnc1	-12.0	-19.8	7.8	0.8	1.5	38.3
COc1ccc(C(=O)c2c(N)sc3c2CCN(C(=O)OC(C)(C)C)C3)cc1	-9.3	16.0	-19.9	13.1*	5.0	-9.8
CN(C)CCCNc1nc(-c2ccccc2)nc2ccccc12	1.2	9.9	2.8	1.3	-1.2	1.9
O=C1C(=Cc2ccc(F)cc2)CCc2ccccc21	.	.	.	.	2.2	.
COc1cc(NC(=O)COC(=O)Cc2ccc(-c3ccccc3)cc2)cc(OC)c1	-9.8	10.5	-8.5	36.1*	3.6	-5.1
N=c1n(CCN2CCCCC2)c2ccccc2n1CC(=O)c1ccc(Cl)c(Cl)c1	39.1	41.9	13.0	-2.1	-2.1	102.7*
Cc1cc(C)nc(Nc2ccccc2Cl)n1	-1.4	7.9	10.1	-3.8	-0.9	-25.3
O=C(OCc1ccccc1)N1CCCCC1c1c(Cl)cccc1Br (stereo unspecified)	.	.	.	.	-0.8	.
CCc1cc2cccc(C)c2nc1SCC(=O)N1CCN(C(=O)c2ccco2)CC1	1.4	40.8	2.7	-7.8	-0.1	-11.9
COc1ccccc1/C=C1\SC(=O)N(CCC(=O)NCCCn2ccnc2)C1=O	125.2*	0.2	-5.4	-1.1	-0.7	97.3*
Nc1ncnc2c1ncn2[C@@H]1O[C@H](CNC(=O)[C@@H]2CCN2)[C@@H](O)[C@H]1O	.	7.1	0.0	15.4*	-1.3	.
O=C(NC(=S)NCc1ccccc1)C1CCCCC1	-1.0	41.8	2.9	18.3*	3.1	0.9
O=C(COC(=O)c1ccccc1O)Nc1ccc2ccccc2c1	-4.6	-25.6	-6.7	15.5*	-2.3	2.5
COc1ccc(NC(=O)c2cc(-c3cc(C)c(C)cc3O)n[nH]2)c(OC)c1	.	15.2	.	42.0*	0.4	.
Cc1ccccc1-c1cc2c(nn1)-c1ccccc1C2=O	7.4	-32.3	-10.5	-0.1	-0.2	107.9*

Screening results deposited in PubChem by several laboratories.
